The full list was thinned out, with hits kept by preference.
Dicer processing: blocks human Dicer maturation of pre-miR-21 | AID 1347074 | 6% of 47,000 active | cat-ELCCA pre-miR-21 Dicer processing, chemiluminescence; stronger effect = higher value | Q9UPY3 | z-score at 25 µM; in the data active = z-score above about 3, passing the limit was not always enough;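 also: higher signal means more uncleaved substrate so more Dicer inhibition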
Target sequence (Q9UPY3 whole entry, looked up): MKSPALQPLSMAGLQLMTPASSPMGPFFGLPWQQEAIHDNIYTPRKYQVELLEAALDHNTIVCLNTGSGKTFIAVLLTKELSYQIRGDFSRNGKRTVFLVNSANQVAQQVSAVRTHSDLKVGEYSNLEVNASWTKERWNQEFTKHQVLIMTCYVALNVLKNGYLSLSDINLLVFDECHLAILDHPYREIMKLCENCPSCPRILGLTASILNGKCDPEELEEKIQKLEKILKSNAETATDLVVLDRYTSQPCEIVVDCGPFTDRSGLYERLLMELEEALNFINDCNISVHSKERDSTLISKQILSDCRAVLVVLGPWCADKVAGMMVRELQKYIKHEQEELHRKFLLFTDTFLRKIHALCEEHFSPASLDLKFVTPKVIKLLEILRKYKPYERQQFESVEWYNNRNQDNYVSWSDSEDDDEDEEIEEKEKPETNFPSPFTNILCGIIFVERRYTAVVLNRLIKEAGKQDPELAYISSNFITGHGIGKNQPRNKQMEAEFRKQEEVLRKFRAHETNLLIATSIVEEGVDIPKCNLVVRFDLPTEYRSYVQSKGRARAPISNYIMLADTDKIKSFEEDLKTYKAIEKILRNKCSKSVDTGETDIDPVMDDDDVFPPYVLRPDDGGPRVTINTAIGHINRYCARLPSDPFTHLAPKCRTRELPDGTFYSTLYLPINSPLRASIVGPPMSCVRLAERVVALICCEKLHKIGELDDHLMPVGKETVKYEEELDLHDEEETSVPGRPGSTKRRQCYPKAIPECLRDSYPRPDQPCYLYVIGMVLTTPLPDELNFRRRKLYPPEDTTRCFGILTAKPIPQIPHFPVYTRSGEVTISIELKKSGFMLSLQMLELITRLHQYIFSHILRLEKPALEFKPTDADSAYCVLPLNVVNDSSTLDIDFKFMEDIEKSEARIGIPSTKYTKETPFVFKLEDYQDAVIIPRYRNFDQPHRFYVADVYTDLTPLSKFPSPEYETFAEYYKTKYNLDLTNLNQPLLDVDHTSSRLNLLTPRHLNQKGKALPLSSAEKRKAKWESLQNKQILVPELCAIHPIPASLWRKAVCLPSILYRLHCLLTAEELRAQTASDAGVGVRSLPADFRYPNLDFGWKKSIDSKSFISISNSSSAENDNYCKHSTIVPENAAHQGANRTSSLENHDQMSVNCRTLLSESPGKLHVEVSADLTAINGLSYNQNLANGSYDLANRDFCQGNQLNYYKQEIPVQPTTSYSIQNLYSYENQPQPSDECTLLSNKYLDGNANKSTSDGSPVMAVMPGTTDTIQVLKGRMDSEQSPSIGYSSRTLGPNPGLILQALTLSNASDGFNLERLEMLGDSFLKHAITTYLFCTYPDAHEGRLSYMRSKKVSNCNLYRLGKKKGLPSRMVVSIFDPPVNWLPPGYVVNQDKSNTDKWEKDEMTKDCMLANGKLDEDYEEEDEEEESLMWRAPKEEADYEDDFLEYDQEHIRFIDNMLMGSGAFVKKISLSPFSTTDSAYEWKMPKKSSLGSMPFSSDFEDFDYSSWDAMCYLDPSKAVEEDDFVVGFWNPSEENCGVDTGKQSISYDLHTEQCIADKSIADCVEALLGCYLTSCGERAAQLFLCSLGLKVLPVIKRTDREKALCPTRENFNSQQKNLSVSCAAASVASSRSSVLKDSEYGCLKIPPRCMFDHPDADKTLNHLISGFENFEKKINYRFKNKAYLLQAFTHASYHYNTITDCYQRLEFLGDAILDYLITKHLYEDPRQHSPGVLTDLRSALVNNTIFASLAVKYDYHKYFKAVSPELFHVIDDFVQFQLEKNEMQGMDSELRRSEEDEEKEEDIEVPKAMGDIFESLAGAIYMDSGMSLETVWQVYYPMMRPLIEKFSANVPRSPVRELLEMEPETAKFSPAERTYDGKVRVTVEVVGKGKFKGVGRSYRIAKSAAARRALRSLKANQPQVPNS
Hits are given with their value.

How did C=CCN1C(=O)C(=O)c2ccccc21 do in these assays?
Dicer processing: inactive

How did CCOC(=O)c1cc(C)nc(N2CCCCC2)c1C#N do in these assays?
Dicer processing: inactive

How did Cc1cc(N2CCOCC2)nc(N2CCOCC2)n1 do in these assays?
Dicer processing: inactive

How did CCCOc1ccc2nc(NC(=O)OC)sc2c1 do in these assays?
Dicer processing: inactive

Results for CC(=O)Nc1nc(-c2ccc3ccccc3c2)cs1 ?
Dicer processing: inactive

Results for Cn1c(/C=C/c2ccc3c(c2)OCO3)nc2ccccc2c1=O ?
Dicer processing: 6.2

How did Cc1cc(C)cc(-c2nc(-c3ccccc3)no2)c1 do in these assays?
Dicer processing: 4.7

How did CCOC(=O)c1cnc(C(F)(F)F)nc1Oc1ccccc1 do in these assays?
Dicer processing: inactive

How did CSC(=NC#N)N1CCC(C(=O)c2ccccc2)CC1 do in these assays?
Dicer processing: inactive

Results for COc1ccc(Oc2c(C)oc3cc(OC(=O)N4CCOCC4)ccc3c2=O)cc1 ?
Dicer processing: inactive

What do the screens show for `COc1ccc2c(c1)CCC1C2=NN(C)C1c1ccc(C(C)C)cc1` (centres undefined)?
Dicer processing: inactive

Results for COC(=O)C1=C(C)N(Cc2cccnc2)C(=O)C1 ?
Dicer processing: inactive

Results for O=C1NS(=O)(=O)c2ccc(Cl)cc2Sc2ccccc21 ?
Dicer processing: inactive

What do the screens show for `CCCSc1nc2ccccc2n1CC(=O)O`?
Dicer processing: inactive

Results for CCO/C=C1\SC(=S)N(c2ccc(C(C)C)cc2)C1=O ?
Dicer processing: inactive

What do the screens show for `COc1ccc(C2C3C(=O)N(c4ccc(F)cc4)C(=O)C3ON2c2ccccc2)cc1` (centres undefined)?
Dicer processing: inactive

How did N#Cc1c(-c2ccccc2)nc(N/N=C/c2cccs2)[nH]c1=O do in these assays?
Dicer processing: 3.8

What do the screens show for `CCOC(=O)c1cc(C#N)c(C)nc1N1CCN(S(=O)(=O)c2ccccc2)CC1`?
Dicer processing: inactive

How did O=C(O)/C=C\C(=O)NCc1csc2ccccc12 do in these assays?
Dicer processing: 5.3

Results for Clc1ccccc1/C=N/Nc1ncc(-c2ccc3c(c2)OCCCO3)s1 ?
Dicer processing: inactive

Results for CCOc1cc(C2C(C(=O)OC)=C(C)NC3=C2C(=O)CC(c2ccccc2)C3)cc(Cl)c1O (centres undefined) ?
Dicer processing: 3.72

Results for Cc1ccc(N2N=C(C(=O)c3cccs3)SC2=C2C(=O)c3ccccc3C2=O)cc1 ?
Dicer processing: inactive

What do the screens show for `O=C(Nc1ccc(OC(F)(F)F)cc1)Nc1ccc2ccccc2n1`?
Dicer processing: inactive

Results for CC(C)(C)OC(=O)NC1CCN(C(=O)Nc2ccc(F)cc2F)CC1 ?
Dicer processing: inactive

Results for COc1ccc2c(=O)cc(-c3cc(Br)cc4c3OCOC4)oc2c1 ?
Dicer processing: inactive

How did c1ccc(CN2CCC(N3CCN(C4CCCCC4)CC3)CC2)cc1 do in these assays?
Dicer processing: inactive

What do the screens show for `C#C[C@]1(OC(C)=O)CC[C@H]2[C@@H]3CCC4=CC(=NO)CC[C@@H]4[C@H]3CC[C@@]21CC`?
Dicer processing: inactive

How did O=c1oc(-c2ccccc2F)nc2ccccc12 do in these assays?
Dicer processing: inactive

What do the screens show for `COc1ccc2cc(-c3ccn[nH]3)ccc2c1`?
Dicer processing: inactive

Results for COc1ccc(C2CC(=O)C3=C(C2)Nc2ccccc2NC3c2ccc(F)c(Br)c2)cc1 (centres undefined) ?
Dicer processing: 5.2

Results for O=C(CSc1nnc2ccccn12)Nc1ccc(Cl)cc1 ?
Dicer processing: inactive

How did O=C(O)CNC(=O)c1ccc(Br)cc1 do in these assays?
Dicer processing: inactive

How did COc1cccc(-c2nnc(SCc3ccc(Cl)cc3)o2)c1 do in these assays?
Dicer processing: 3.1

Results for COc1cc(Cl)c(C(F)(F)F)cc1NC(=O)c1c(OC)cccc1OC ?
Dicer processing: inactive

How did CCOC(=O)CCn1cnc2c1c(=O)n(C)c(=O)n2C do in these assays?
Dicer processing: inactive

What do the screens show for `CSc1nc2sc3c(c2c(=O)n1-c1ccccc1)CC(C)(C)OC3`?
Dicer processing: inactive

Results for CCCCCCC(=O)Oc1ccc(N2C(=O)CCC2=O)cc1 ?
Dicer processing: inactive

Results for O=S(=O)(NC1CCN(Cc2ccccc2)CC1)c1cccs1 ?
Dicer processing: inactive

How did CC(NC(=O)C(C(=O)NC(C)C1CC2CCC1C2)C12CC3CC(CC(C3)C1)C2)C1CC2CCC1C2 (centres undefined) do in these assays?
Dicer processing: inactive

How did Cc1ccc(NNC(=O)CCc2ccccc2)cc1Cl do in these assays?
Dicer processing: inactive

What do the screens show for `CSc1sc(C(=O)NNC(=O)c2ccccc2Cl)cc1S(=O)(=O)C(C)C`?
Dicer processing: inactive

Results for C#Cc1cccc(NC(=S)NNC(=S)Nc2cccc(C#C)c2)c1 ?
Dicer processing: 8.9

What do the screens show for `Cc1ccc(CC(=S)N2CCOCC2)cn1`?
Dicer processing: inactive

What do the screens show for `Cc1ccccc1-n1c(N)cc(=O)n(Cc2ccco2)c1=O`?
Dicer processing: inactive

Results for COCCN1C(=O)c2oc3ccc(F)cc3c(=O)c2C1c1cccc(O)c1 (centres undefined) ?
Dicer processing: inactive

Results for Cn1cnnc1SCC(=O)Nc1nc2ccccc2s1 ?
Dicer processing: inactive

Results for COc1ccc(-c2nc3c4c5c(sc4ncn3n2)CCCCC5)cc1OC ?
Dicer processing: inactive

How did FC(F)(F)Oc1ccccc1NC(=S)N1CCc2c([nH]c3ccccc23)C1C(F)(F)F (centres undefined) do in these assays?
Dicer processing: inactive

How did O=C(COc1ccc(Br)cc1)Nc1nccs1 do in these assays?
Dicer processing: inactive

What do the screens show for `O=S(=O)(NCCCn1ccnc1)c1ccc2c(c1)OCCO2`?
Dicer processing: inactive

How did N#Cc1c(-c2ccccc2)c(-c2ccccc2)nn(CC(=O)N/N=C/c2cccs2)c1=O do in these assays?
Dicer processing: inactive

Results for COc1ccccc1OCCN1CCN(C)CC1 ?
Dicer processing: 4.8

Results for O=[N+]([O-])c1ccc(Sc2cc(Cl)ccc2Cl)nc1 ?
Dicer processing: 4.7

What do the screens show for `COC(=O)c1cc(OC)c(OC)cc1NC(=O)N1c2ccccc2Sc2ccccc21`?
Dicer processing: inactive

What do the screens show for `COc1ccc(C2CC(=O)C3=C(C2)Nc2ccccc2N(C(=O)C2CC2)C3c2cccnc2)cc1OC` (centres undefined)?
Dicer processing: inactive

Results for Cn1nnnc1SCC(=O)Nc1ccc(Br)cc1 ?
Dicer processing: inactive

Results for CCOC(=O)N1CCN(S(C)(=O)=O)CC1 ?
Dicer processing: 3.5
